This note sets out measurements from PubChem BioAssay AID1347416 (National Center for Advancing Translational Sciences (NCATS), 2020).

SMILES strings stand for the structures. Hit rate of the full screen: of about 4,100 compounds, about 1,600 (39%) were called active. About 25% were inconclusive and are not listed. The list shows a part of the results. A number with no mark means an inactive call. Calls follow the shape of the dose curve; as a rule, active = well fitted inhibition curve with a large enough effect; inconclusive = small, poorly fitted or top-dose-only effect; inactive = no such curve, though single readings can be large or run the other way.
% is scaled to controls: 0 for no effect and ±100 for the full control effect; potency is read from the fitted curve at half-maximal effect.

The test is described as follows: qHTS Validation assay for Inhibitors of Plasmodium falciparum Dd2 growth in vitro. Also: nearly all actives have a fitted effect of over 70% in size. The following applies: P. falciparum Dd2 in RBCs, SYBR Green growth, 72 h; series mostly up to 28.7 µM; activity change, negative = inhibition: at the top concentration. An outline of the steps: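 P. falciparum Dd2-infected red blood cells (2.5% hematocrit, 0.3% parasitemia) grown 72 h at 37 °C under 5% O2 with compounds in a titration, 29 uM to 0.5 nM final. Growth read as SYBR Green-1 fluorescence after ~16 h lysis; artesunate 300 nM as positive control.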
(Quantitative high-throughput screening tests each substance at several concentrations.)
For the molecule `Cc1c(CN2CCN(CC(C)(C)C)C(CCO)C2)[nH]c2ccccc12` (configuration not stated), the Potency was 9440 nM (active).
In the case of `CCCNc1ccc(-c2nc(-c3ccncc3)no2)cc1[N+](=O)[O-]`, the “activity change, negative = inhibition” value was 8.71%.
Turning to `CCN(Cc1ccccc1)C(=O)CCC[C@@H]1[C@H]2CCCN3CCC[C@@H](CN1C(=O)c1ccccc1)[C@@H]23`, the Potency was 13300 nM (active).
On to `CCC(=O)Nc1ccc2nnc(-c3ccc(C(=O)Nc4ccc5c(c4)OCCO5)cc3)n2c1`, for which the Potency is 7500 nM (active).
As for `CC(=O)c1ccc(NC(=O)c2noc3c2CCC3)cc1`, the “activity change, negative = inhibition” value is -5.84%.
Take `O=C(Nc1ccccc1)N[C@H]1[C@H](O)[C@@H](Oc2ccccc2)[C@@H]2OC[C@H]1O2`: the “activity change, negative = inhibition” value is -7.12% [at 43.1 µM].
The same measure, in the same setting: next, `CC(C)c1ccccc1NC(=O)C(Cc1c[nH]c2ccccc12)NC(=O)OC(C)(C)C` (configuration not stated): -18.5%.
As to `COc1ccc(C(C)NC(=S)NC2CCCC2)cc1OC` (configuration not stated), the Potency is 6680 nM (active).
The same measure, in the same setting: as for `Oc1ccc(CN2CC(CNc3ccccc3)C3(C2)CN(c2ccccc2)C3)cc1` (configuration not stated), the figure is 611 nM (active).
With `COc1ccc(NC(=O)c2ccc(-c3nnc4ccc(NC(=O)C5CC5)cn34)cc2)cc1`, the Potency is 2660 nM (active).
For `O=c1[nH]c(C2CCCN(Cc3ccccn3)C2)nn1-c1ccc(Cl)cc1` (configuration not stated), the Potency was 2370 nM (active).
Turning to `CC(C)CNC(=O)CN1CN(c2ccccc2)C2(CCN(C(=O)NC3CCCCC3)CC2)C1=O`, the Potency is 15000 nM (active).
For the molecule `Cc1ccc(S(=O)(=O)c2nc(S(=O)(=O)c3ccccc3)sc2NCCCOC(C)C)cc1`, the Potency was 596 nM (active).
Same read-out and setting: next, `COC1CN(c2ccc(C)cc2)C12CCN(C(=O)CCc1nc3ccccc3s1)CC2` (configuration not stated): 10600 nM (active).
On the same count and under the same terms, next, `CCCCCn1c(=N)n(CC(O)COc2cccc(C)c2)c2ccccc21` (configuration not stated): 2110 nM (active); `CCOc1ccc(NC(=O)c2ccc(-c3nnc4ccc(NC(=O)C5CC5)cn34)cc2)cc1`: 2990 nM (active).
With `CC(C)(C)C1CCC2(CC1)NC(=O)N(CC(=O)NC1CCCCC1)C2=O` (configuration not stated), the “activity change, negative = inhibition” value is 7.63%.
Consider `Cc1ccsc1CN1CCC(C(=O)N2CCCCCCNC(=O)CC2)CC1`, for which the “activity change, negative = inhibition” value is -1.02%.
On the same count and under the same terms, as for `Cc1nc([C@@H]2CN(C(=O)c3nccc4ccccc34)C[C@H]2C(N)=O)n[nH]1`, the figure is 5.68%.
Regarding `COc1cccc(NC(=O)CCc2c(C)nc3c4cccnc4nn3c2C)c1`, the “activity change, negative = inhibition” value is 5.09%.
Consider `CCN(CC)C(=O)c1ccc(-c2nnc3ccc(NC(=O)C4CC4)cn23)cc1`, for which the Potency was 2990 nM (active).
`O=C(NCCCn1cccn1)C1Cn2cccc2C(=O)N1Cc1ccccc1` (configuration not stated): the “activity change, negative = inhibition” value was 2.79%.
In the case of `Cc1ccc(S(=O)(=O)N2CC3CCCC2C3)cc1` (configuration not stated), the “activity change, negative = inhibition” value is -6.85%.
For `Cc1ccc(NC(=O)c2cc(-c3ccc[nH]3)n[nH]2)cc1C`, the “activity change, negative = inhibition” value is -25.4%.
For the molecule `C/C(Cl)=C/Cc1c(C)[nH]c2c(ccc3ccccc32)c1=O`, the Potency is 842 nM (active).
On the same count and under the same terms, as for `COc1cccc(NC(=O)c2ccc(-c3nnc4ccc(NC(=O)C5CCC5)cn34)cc2)c1`, the figure is 3760 nM (active).
Regarding `CCN(CC)CCn1c(=N)n(CC(O)COc2ccccc2C)c2ccccc21` (configuration not stated), the Potency is 3350 nM (active).
